Inconclusive results are not listed. The source made the active and inactive calls. Unless noted, calls follow the shape of the dose curve; as a rule, active = well fitted curve in the direction sought with a large enough effect in the repeat runs; inconclusive = weak or mixed curves; inactive = no such curve, though single readings can be large; an effect the other way counts as inactive or inconclusive.

Assay [1] is described as follows: qHTS assay to identify small molecule agonists of the peroxisome proliferator-activated receptor delta (PPARd) signaling pathway - cell viability counter screen (AID 743211). Also: nearly all actives have a fitted effect of over 55% in size. Also: potency is read from the fitted curve at half-maximal effect. Put shortly:
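HEK293H PPARd-bla, 3000 cells/well; 5 h preincubation 37C/5% CO2; cpd in DMSO, 17 h 37C; B/G FRET substrate 2 h RT; CellTiter-Glo 30 min RT, luminescence.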
On the technique in general: Quantitative high-throughput screening tests each substance at several concentrations.

Assay [2] has as its target Peroxisome proliferator-activated receptor delta (Homo sapiens) (UniProt Q03181). Description: qHTS assay to identify small molecule agonists of the peroxisome proliferator-activated receptor delta (PPARd) signaling pathway (AID 743212; calls by dose curve). Put shortly: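 Tox21 library screened in GeneBLAzer PPARd UAS-bla HEK293H cells. After compound treatment at 37 C, a FRET-based beta-lactamase substrate was applied for 2 h and fluorescence recorded.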

The nature of assay [3]: qHTS assay to identify small molecule antagonists of the peroxisome proliferator-activated receptor delta (PPARd) signaling pathway - cell viability counter screen (AID 743213). Also: nearly all actives have a fitted effect of over 50% in size. Also: potency is read from the fitted curve at half-maximal effect. In a few lines:
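PPARd-bla HEK293H cells were treated with compounds plus agonist L165041 (300 nM final) for 17 h at 37 C. Viability was then read in the same wells by CellTiter-Glo luminescence after 30 min at room temperature.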

Assay [4] has as its target Peroxisome proliferator-activated receptor delta (Homo sapiens) (UniProt Q03181). In words: qHTS assay to identify small molecule antagonists of the peroxisome proliferator-activated receptor delta (PPARd) signaling pathway (AID 743215; active = well fitted inhibition curve with a large enough effect in the signal ratio in the repeat runs, not every such curve was filed as active; the % refers to the signal ratio;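 also: cells stimulated with agonist L165041 at 300 nM final during compound exposure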; also: potency is read from the fitted curve at half-maximal effect). In a few lines: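 Agonist L165041 (300 nM final) added with compound to PPARd-bla HEK293H UAS-bla reporter cells; 17 h incubation at 37 C. Read-out: LiveBLAzer FRET substrate, 2 h at room temperature, fluorescence intensity.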

The nature of assay [5]: qHTS assay to identify small molecule antagonists of the farnesoid-X-receptor (FXR) signaling pathway - cell viability counter screen (AID 743221; active = well fitted cell-killing curve with a large enough effect in the repeat runs, not every such curve was filed as active; also: nearly all actives have a fitted effect of over 50% in size; also: potency is read from the fitted curve at half-maximal effect). In a few lines:
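Luminescence from CellTiter-Glo measures cytotoxicity in GeneBLAzer FXR-UAS-bla HEK 293T cells. Cells were exposed to compounds with 50 uM chenodeoxycholic acid (final) for 16 h at 37 C, in wells also used for the reporter readout.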

In assay [6] the target is Vitamin D3 receptor (Homo sapiens) (UniProt P11473). Description: qHTS assay to identify small molecule agonists of the vitamin D receptor (VDR) signaling pathway (AID 743222; calls by dose curve). In a few lines: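 Agonist mode, beta-lactamase reporter: fluorescence from LiveBLAzer B/G FRET substrate (2 h, room temperature) read after 16 h compound treatment at 37 C of VDR-bla cells, which were pre-incubated 4 h after seeding.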

Assay [7] has the same target. In words: qHTS assay to identify small molecule antagonists of the vitamin D receptor (VDR) signaling pathway (AID 743223; active = well fitted inhibition curve with a large enough effect in the signal ratio in the repeat runs, not every such curve was filed as active; the % refers to the signal ratio). Put shortly: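 Antagonist mode uses 1alpha,25-dihydroxyvitamin D3 at 3 nM final as stimulus. VDR-bla cells receive compounds in DMSO, incubate 16 h at 37C, then a beta-lactamase FRET substrate for 2 h at room temperature before fluorescence measurement.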

Assay [8] is described as follows: qHTS assay to identify small molecule agonists of the vitamin D receptor (VDR) signaling pathway - cell viability counter screen (AID 743224). Also: nearly all actives have a fitted effect of over 50% in size. Also: potency is read from the fitted curve at half-maximal effect. Put shortly:
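Counter screen run in the same wells as the VDR-bla reporter assay: CellTiter-Glo luminescence, 30 min at room temperature, after 16 h compound treatment at 37C of cells pre-plated for 4 h.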

Assay [9] is described as follows: qHTS assay to identify small molecule antagonists of the vitamin D receptor (VDR) signaling pathway - cell viability counter screen (AID 743225). Also: nearly all actives have a fitted effect of over 50% in size. Also: potency is read from the fitted curve at half-maximal effect. In a few lines: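 Read-out: CellTiter-Glo luminescence measured 30 min after reagent addition at room temperature. Cells were VDR-bla HEK 293T exposed 16 h at 37C, 5% CO2, to compound with 3 nM final calcitriol agonist.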

A short description of assay [10]: qHTS assay to identify small molecule agonists of the endoplasmic reticulum stress response signaling pathway (AID 1159516; active = well fitted activation curve with a large enough effect in the signal ratio in the repeat runs, not every such curve was filed as active; the % refers to the signal ratio). Put shortly:
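Ratiometric FRET readout (405 nm excitation; 460 and 530 nm emission) of a beta-lactamase gene driven by the ER stress response element, after 2 hr substrate loading. HeLa ESRE-bla cells were seeded overnight and treated with compounds for only 5 hr at 37 C.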

Assay [11] is described as follows: qHTS assay to identify small molecule antagonists of the retinoid-related orphan receptor gamma (ROR-gamma) signaling pathway - cell viability counter screen (AID 1159520). Also: nearly all actives have a fitted effect of over 50% in size. Also: potency is read from the fitted curve at half-maximal effect. Put shortly: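 Tet-on ROR gamma CHO cells were given compounds for 2 hr, then doxycycline hyclate at 1 uM final, and incubated 16 hr at 37 C. Viability was measured as ATP content by CellTiter-Glo luminescence.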

A short description of assay [12]: qHTS assay to identify small molecule agonists of the AP-1 signaling pathway - cell viability counter screen (AID 1159525; calls by dose curve; also: nearly all actives have a fitted effect of over 55% in size; also: potency is read from the fitted curve at half-maximal effect). Put shortly:
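Same-well cytotoxicity counter screen of the Tox21 10K library in ME-180 cells. The readout is ATP-dependent luminescence after 5 h compound treatment. Data are normalised to DMSO and tetra n-octyl ammonium bromide controls.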

The target of assay [13] is Bile acid receptor (Homo sapiens) (UniProt Q96RI1). In words: qHTS assay to identify small molecule agonists of the farnesoid-X-receptor (FXR) signaling pathway (AID 743220; active = well fitted activation curve with a large enough effect in the signal ratio in the repeat runs, not every such curve was filed as active; the % refers to the signal ratio). In a few lines: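 FXR-UAS-bla HEK 293T cells carrying a UAS-driven beta-lactamase reporter were plated for 5 h at 37C/5% CO2, then exposed to DMSO-dissolved Tox21 10K compounds for 16 h at 37C. A LiveBLAzer B/G FRET substrate was loaded for 2 h at room temperature before fluorescence reading.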

A short description of assay [14]: qHTS assay to identify small molecule agonists of the farnesoid-X-receptor (FXR) signaling pathway - cell viability counter screen (AID 743218). Also: nearly all actives have a fitted effect of over 45% in size. Also: potency is read from the fitted curve at half-maximal effect. In a few lines: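 Viability counter screen in the same wells: CellTiter-Glo luminescence, 30 min room-temperature incubation, measured after the beta-lactamase read. Cells were GeneBLAzer FXR-UAS-bla HEK 293T, compound-treated 16 h at 37C.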

A short description of assay [15]: qHTS assay to identify small molecule agonists of the RXR signaling pathway - cell viability counter screen (AID 1159529). Also: nearly all actives have a fitted effect of over 50% in size. Also: potency is read from the fitted curve at half-maximal effect. In a few lines: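 HEK 293T RXRa-bla cells, 2% CS-FBS; 5 h settle; cpd 16 h 37 C, 5% CO2; CellTiter-Glo 30 min RT, luminescence. Tetraoctyl ammonium bromide as positive control.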
Assay [16] can be described thus: qHTS assay to identify small molecule agonists of the endoplasmic reticulum stress response signaling pathway - cell viability counter screen (AID 1159517; calls by dose curve). In a few lines: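 In parallel with the ESRE reporter read, cytotoxicity was scored by CellTiter-Glo luminescence (30 min, room temperature) on HeLa ESRE-bla cells dosed for 5 hr.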
Assay [17] deals with Nuclear receptor ROR-gamma (Homo sapiens) (UniProt P51449). In words: qHTS assay to identify small molecule antagonists of the retinoid-related orphan receptor gamma (ROR-gamma) signaling pathway (AID 1159521; also: nearly all actives have a fitted effect of over 50% in size; also: potency is read from the fitted curve at half-maximal effect). In a few lines: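 CHO Tet-on RORγ, RORE-luc reporter. Cpd 2 h pre-incubation, then dox hyclate 1 uM final, 16 h, 37 C/5% CO2. ONE-Glo luminescence; decrease = antagonist.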

The nature of assay [18]: qHTS assay to identify small molecule agonists of the AP-1 signaling pathway (AID 1159526; calls by dose curve).
Assay [19] addresses Retinoic acid receptor RXR-alpha (Homo sapiens) (UniProt P19793). In words: qHTS assay to identify small molecule agonists of the RXR signaling pathway (AID 1159527; calls by dose curve; also: nearly all actives have a fitted effect of over 35% in size). In a few lines:
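Read-out: beta-lactamase FRET ratio (405 nm excitation, 460 and 530 nm emission) after 2 hr substrate loading at room temperature. Cells were RXR-alpha-UAS-bla HEK 293T treated with compounds for 16 hr in 2% charcoal-stripped FBS medium.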

Assay [20] deals with Bile acid receptor (Homo sapiens) (UniProt Q96RI1). Description: qHTS assay to identify small molecule antagonists of the farnesoid-X-receptor (FXR) signaling pathway (AID 743217; active = well fitted inhibition curve with a large enough effect in the signal ratio in the repeat runs, not every such curve was filed as active; the % refers to the signal ratio). Put shortly: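 Antagonist mode: chenodeoxycholic acid at 50 uM final stimulates a UAS-driven beta-lactamase reporter in HEK 293T FXR-bla cells during 16 h, 37C compound exposure. Read-out is FRET substrate fluorescence after 2 h at room temperature.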

Peroxisome proliferator-activated receptor delta (Homo sapiens), sequence (Q03181 whole entry, looked up): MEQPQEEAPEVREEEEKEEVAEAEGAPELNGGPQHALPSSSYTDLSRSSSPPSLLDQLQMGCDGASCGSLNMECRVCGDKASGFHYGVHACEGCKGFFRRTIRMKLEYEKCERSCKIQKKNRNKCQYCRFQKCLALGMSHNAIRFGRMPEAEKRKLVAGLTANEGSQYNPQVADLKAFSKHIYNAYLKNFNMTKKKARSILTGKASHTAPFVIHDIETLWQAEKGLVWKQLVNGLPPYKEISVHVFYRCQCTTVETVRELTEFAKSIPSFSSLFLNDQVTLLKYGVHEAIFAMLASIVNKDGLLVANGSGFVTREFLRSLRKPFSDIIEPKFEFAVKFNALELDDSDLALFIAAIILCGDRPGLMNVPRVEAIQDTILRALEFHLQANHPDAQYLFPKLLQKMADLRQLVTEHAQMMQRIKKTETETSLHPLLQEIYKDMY
Bile acid receptor (Homo sapiens), sequence (Q96RI1 whole entry, looked up): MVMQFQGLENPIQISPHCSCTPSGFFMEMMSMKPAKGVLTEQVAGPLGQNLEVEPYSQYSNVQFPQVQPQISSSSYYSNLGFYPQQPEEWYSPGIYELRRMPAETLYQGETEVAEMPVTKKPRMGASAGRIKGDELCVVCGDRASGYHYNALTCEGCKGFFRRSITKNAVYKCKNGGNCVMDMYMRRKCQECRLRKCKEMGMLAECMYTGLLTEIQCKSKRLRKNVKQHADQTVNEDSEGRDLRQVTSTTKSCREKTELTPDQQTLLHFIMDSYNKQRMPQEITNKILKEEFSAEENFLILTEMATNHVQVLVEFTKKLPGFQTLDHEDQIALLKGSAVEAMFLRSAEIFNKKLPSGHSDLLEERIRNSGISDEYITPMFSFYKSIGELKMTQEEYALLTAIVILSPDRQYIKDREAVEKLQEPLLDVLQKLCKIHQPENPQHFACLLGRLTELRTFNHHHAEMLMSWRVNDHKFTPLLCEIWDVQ
Vitamin D3 receptor (Homo sapiens), sequence (P11473 whole entry, looked up): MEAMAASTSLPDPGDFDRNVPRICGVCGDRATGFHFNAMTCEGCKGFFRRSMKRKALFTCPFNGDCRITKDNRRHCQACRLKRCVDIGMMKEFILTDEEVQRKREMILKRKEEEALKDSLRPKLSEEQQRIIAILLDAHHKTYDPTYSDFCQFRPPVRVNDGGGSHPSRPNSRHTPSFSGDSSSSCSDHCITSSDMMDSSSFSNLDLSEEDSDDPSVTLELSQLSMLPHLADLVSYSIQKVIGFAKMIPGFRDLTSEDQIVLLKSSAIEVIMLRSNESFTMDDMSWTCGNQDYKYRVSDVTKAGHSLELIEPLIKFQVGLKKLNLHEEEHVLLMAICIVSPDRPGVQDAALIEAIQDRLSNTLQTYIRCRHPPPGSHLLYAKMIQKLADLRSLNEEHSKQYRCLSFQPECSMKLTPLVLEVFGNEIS
Retinoic acid receptor RXR-alpha (Homo sapiens), sequence (P19793 whole entry, looked up): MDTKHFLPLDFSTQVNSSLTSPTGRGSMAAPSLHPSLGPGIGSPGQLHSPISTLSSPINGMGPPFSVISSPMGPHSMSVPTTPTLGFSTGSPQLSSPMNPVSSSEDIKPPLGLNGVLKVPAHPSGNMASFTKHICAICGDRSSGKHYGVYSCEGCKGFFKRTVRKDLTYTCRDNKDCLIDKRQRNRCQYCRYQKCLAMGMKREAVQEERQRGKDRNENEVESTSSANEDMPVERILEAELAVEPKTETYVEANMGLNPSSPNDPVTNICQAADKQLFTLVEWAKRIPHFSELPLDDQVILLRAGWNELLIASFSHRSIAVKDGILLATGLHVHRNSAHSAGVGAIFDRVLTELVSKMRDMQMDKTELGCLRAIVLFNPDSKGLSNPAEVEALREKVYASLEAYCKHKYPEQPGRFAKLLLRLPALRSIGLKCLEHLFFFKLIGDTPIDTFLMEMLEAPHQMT

On to `Nc1ncnc2c1ncn2[C@@H]1O[C@H](COP(=O)(O)O)[C@@H](O)[C@H]1O`, for which the Potency is 10.6 µM (active) in assay [1]; 11.9 µM (active) in assay [3]; 13.3 µM (active) in assay [5]; 10.6 µM (active) in [8]; 10.7 µM (active) in assay [9]. In addition, in assay [2], the call was inactive. Also, the Potency result in assay [4], in [6], in [7], in assay [10], in [11] and in assay [12] was “inactive” in each case.
`S=P(N1CC1)(N1CC1)N1CC1`: the call in assay [2] was inactive. In addition, the Potency entry in assay [13], in [5] and in [10] was “inactive” throughout. The Potency in assay [8] was 41 µM (active).
As for `C=CC(=O)OCCOCC(CC)(COCCOC(=O)C=C)COCCOC(=O)C=C`, the Potency was 51 µM (active) in assay [1]; 36.1 µM (active) in assay [3]; 51 µM (active) in assay [14]; 51 µM (active) in [5]; 64.3 µM (active) in assay [8]; 64.3 µM (active) in assay [9]. The Potency in assay [11] is 11.3 µM (active). The Potency result in assay [10] was “inactive”.
In the case of `CC(C)(c1cc(Br)c(OCCO)c(Br)c1)c1cc(Br)c(OCCO)c(Br)c1`, the Potency in assay [1] is 15.1 µM (active); in assay [3] it was 42.7 µM (active); in assay [14], 19.1 µM (active); in [8], 38 µM (active); in assay [11], 47.5 µM (active); in [15], 42.7 µM (active). Further, the Potency entry in assay [13] and in [10] was “inactive” throughout.
For the molecule `CCCCCCCCCCCCCCNCCO`, in assay [2], the result was inactive. Further, the Potency result in assay [4], in [14], in assay [5], in assay [6], in assay [7] and in assay [8] was “inactive” in each case. The Potency entry in [17], in assay [12], in assay [18] and in assay [19] was “inactive” throughout. In addition, the figures for the Potency in assay [16] and in assay [11] were 23.9 µM (active) and 26.6 µM (active), respectively.
With `C[C@@H]1CC[C@H]2C(C)(C)[C@H]3C[C@@]12CC[C@@]3(C)O`, the outcome in assay [2] was inactive. The Potency entry in [3], in [4], in assay [20], in assay [13], in assay [5] and in [9] was “inactive” throughout. The Potency result in assay [10], in assay [17], in assay [12] and in assay [19] was “inactive” throughout.
For `CN1CCN(C2Cc3ccccc3Sc3ccc(Cl)cc32)CC1` (stereo not drawn), the Potency in assay [1] is 26.6 µM (active); in assay [14] it was 26.6 µM (active); in assay [5], 29.8 µM (active); in assay [17] it was 26.6 µM (active); in assay [15], 23.9 µM (active). Besides, the molecule was classed as inactive in [2]. Also, the Potency result in [13], in assay [7] and in assay [10] was “inactive” in each case.
In the case of `COCC(=O)O[C@]1(CCN(C)CCCc2nc3ccccc3[nH]2)CCc2cc(F)ccc2[C@@H]1C(C)C`, the Potency in [1] was 11.9 µM (active); in assay [3] it was 16.8 µM (active); in [14], 11.9 µM (active); in assay [5] it was 23.7 µM (active); in assay [8] it was 26.6 µM (active); in [9] it was 21.3 µM (active). In addition, the Potency in assay [11] is 29.8 µM (active); in [15] it was 15.1 µM (active). In addition, the Potency entry in [13], in [10] and in assay [12] was “inactive” in each case.
With `O=C(Oc1ccccc1)c1cccc(C(=O)Oc2ccccc2)c1`, the Potency entry in assay [8], in assay [10], in assay [11], in assay [17] and in assay [12] was “inactive” throughout.
For the molecule `Cc1ccc(N)cc1O`, the Potency entry in [3], in [5], in assay [10], in assay [11] and in assay [17] was “inactive” each time. For the same molecule, the Potency in assay [12] was 38.9 µM (active).
For `CCCCCCC(C)Nc1ccc(Nc2ccccc2)cc1` (stereo not drawn), the Potency in [1] was 43.6 µM (active); in assay [4], 49 µM (active); in assay [5], 49 µM (active); in [8], 38.9 µM (active); in assay [12], 49 µM (active). The outcome in assay [2] was inactive. Moreover, the Potency result in [10] is “inactive”.
Consider `O=C1OC(=O)c2cccc3cccc1c23`, for which the Potency result in [1], in assay [4], in [14], in assay [5], in assay [8] and in assay [9] was “inactive” throughout. Also, the Potency result in assay [10], in assay [11], in assay [17], in assay [12], in assay [19] and in assay [15] was “inactive” in each case. Further, in [2], the call was inactive.

For the origin of these results see PubChem BioAssay (Tox21).
